Where “and” joins values, the source holds several entries; their conditions need not be identical. Equal values may be shown once. Inconclusive results are not listed. Where a call stands in place of a potency, no number is given. Calls of active or inactive are those of the source. Unless noted, calls follow the shape of the dose curve; as a rule, active = well fitted curve in the direction sought with a large enough effect in the repeat runs; inconclusive = weak or mixed curves; inactive = no such curve, though single readings can be large; an effect the other way counts as inactive or inconclusive.
Experiments:
[1] = qHTS assay to test for compound auto fluorescence at 535 nm (green) in HEK293 cells (AID 720680)
[2] = qHTS assay to test for compound auto fluorescence at 460 nm (blue) in HEK293 cell free culture (AID 720681)
Outline: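 Blue fluorescence (Ex 405/Em 460 nm, triamterene-equivalent) was read immediately after pin transfer of compound or DMSO into medium (DMEM, 10% FBS) without cells.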

[3] = qHTS assay to test for compound auto fluorescence at 535 nm (green) in HEK293 cell free culture (AID 720682)
Outline: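 Fluorescein serves as the green reference fluorophore; each compound's intrinsic emission at 535 nm (excitation 485 nm) is reported as an equivalent amount of that dye, measured in serum-containing DMEM without cells.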

[4] = qHTS assay to test for compound auto fluorescence at 590 nm (red) in HEK293 cell free culture (AID 720683)
Outline: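 Red-channel autofluorescence of compounds in culture medium (DMEM, 10% FBS), no cells, measured at 540/590 nm. Rose Bengal sodium is the reference fluorophore for equivalence.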

[5] = qHTS assay to test for compound auto fluorescence at 590 nm (red) in HepG2 cell free culture (AID 720684)
Outline: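 Steps: dispense MEM/10% FBS medium, no cells; pin compound or DMSO vehicle; read red channel, Ex/Em 540/590 nm. Output given as Rose Bengal sodium equivalents.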

[6] = qHTS assay to test for compound auto fluorescence at 460 nm (blue) in HepG2 cell free culture (AID 720685)
Outline: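 Compound (23 nL) or DMSO pinned into cell-free MEM with 10% FBS; blue fluorescence read at 405/460 nm excitation/emission, expressed as auto-fluorescence equivalency to triamterene.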

[7] = qHTS assay to test for compound auto fluorescence at 535 nm (green) in HepG2 cell free culture (AID 720686)
[8] = qHTS assay to test for compound auto fluorescence at 460 nm (blue) in HepG2 cells (AID 720687)
Outline: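 Blue-channel autofluorescence (Ex/Em 405/460 nm, triamterene-equivalent) was measured after 1 hr compound exposure at 37 C, 5% CO2. Cells were HepG2, plated overnight at 37 C in MEM plus 10% FBS.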

[9] = qHTS assay to identify small molecule antagonists of the glucocorticoid receptor (GR) signaling pathway - cell viability counter screen (AID 720693); also: nearly all actives have a fitted effect of over 55% in size; also: potency is read from the fitted curve at half-maximal effect
[10] = qHTS assay for identifying genotoxic compounds that show differential cytotoxicity against isogenic chicken DT40 cell lines with known DNA damage response pathways - wild type cell line (AID 743012); also: nearly all actives have a fitted effect of over 60% in size; also: potency is read from the fitted curve at half-maximal effect
Outline: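 Wild type DT40, 300 cells/well, ~0.5 h settle at 37 C/5% CO2; compounds in DMSO added by pintool; 40 h at 37 C/5% CO2; CellTiter-Glo, 30 min RT; luminescence.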

[11] = qHTS assay for identifying genotoxic compounds that show differential cytotoxicity against isogenic chicken DT40 cell lines with known DNA damage response pathways - Rad54/Ku70 mutant cell line (AID 743015); also: nearly all actives have a fitted effect of over 60% in size; also: potency is read from the fitted curve at half-maximal effect
[12] = qHTS assay to identify small molecule antagonists of the androgen receptor (AR) signaling pathway - cell viability counter screen (AID 743033; also: nearly all actives have a fitted effect of over 45% in size)
[13] = biological target: Androgen receptor (Homo sapiens) (UniProt P10275); test: qHTS assay to identify small molecule agonists of the androgen receptor (AR) signaling pathway (AID 743036; active = well fitted activation curve with a large enough effect in the signal ratio in the repeat runs, with a control signal flat, not every such curve was filed as active; the % refers to the signal ratio)
Outline: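 Fluorescence from a beta-lactamase FRET substrate served as read-out in AR-UAS-bla GripTite HEK293 cells. Cells were treated with DMSO-dissolved compounds for 16 h at 37C, then with LiveBLAzer B/G substrate for 2 h at room temperature.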

[14] = biological target: Androgen receptor (Homo sapiens) (UniProt P10275); test: qHTS assay to identify small molecule agonists of the androgen receptor (AR) signaling pathway using the MDA cell line (AID 743040; also: nearly all actives have a fitted effect of over 20% in size)
Outline: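 Cells plated, 5 h at 37C/0% CO2; compound or DMSO pinned; 16 h at 37C; ONE-Glo added; luminescence measured after 30 min at room temperature. Reporter line: MDA-kb2 with MMTV-luciferase responsive to AR and GR.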

[15] = qHTS assay to identify small molecule antagonists of the androgen receptor (AR) signaling pathway using the MDA cell line - cell viability counter screen (AID 743041; also: nearly all actives have a fitted effect of over 45% in size)
Outline: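 Cells were plated at 3,000 per well and left 5 h. Compounds in DMSO were then pinned in, followed by R1881. After 16 h at 37C, CellTiter-Fluor fluorescence gave viability.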

[16] = biological target: Androgen receptor (Homo sapiens) (UniProt P10275); test: qHTS assay to identify small molecule antagonists of the androgen receptor (AR) signaling pathway using the MDA cell line (AID 743042; also: nearly all actives have a fitted effect of over 55% in size)
Outline: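 Antagonist mode: compounds plus R1881 agonist added to MDA-kb2 AR-luc cells, incubated 16 h at 37C. Luciferase reporter luminescence quantified, with multiplexed CellTiter-Fluor readout for cell viability.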

[17] = qHTS assay for identifying genotoxic compounds that show differential cytotoxicity against isogenic chicken DT40 cell lines with known DNA damage response pathways - Rev3 mutant cell line (AID 743014); also: nearly all actives have a fitted effect of over 55% in size; also: potency is read from the fitted curve at half-maximal effect
[18] = biological target: Glucocorticoid receptor (Homo sapiens) (UniProt P04150); test: qHTS assay to identify small molecule agonists of the glucocorticoid receptor (GR) signaling pathway (AID 720691; active = well fitted activation curve with a large enough effect in the signal ratio in the repeat runs, not every such curve was filed as active; the % refers to the signal ratio); settings: GR-bla HeLa, beta-lactamase reporter ratio, 18 h; activation: at 62.4 µM (top of the series)
Outline: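 Fluorescence intensity from LiveBLAzer B/G FRET substrate (2 h, room temperature) reports beta-lactamase expression driven by the glucocorticoid response element in GR-bla HeLa cells after 18 h compound exposure at 37 C.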

[19] = biological target: Glucocorticoid receptor (Homo sapiens) (UniProt P04150); test: qHTS assay to identify small molecule antagonists of the glucocorticoid receptor (GR) signaling pathway (AID 720692; active = well fitted inhibition curve with a large enough effect in the signal ratio in the repeat runs, not every such curve was filed as active; the % refers to the signal ratio)
Outline: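 HeLa GR-bla cells; cmpd + dex 5 nM final, 18 h 37 C; LiveBLAzer B/G FRET substrate 2 h RT; fluorescence intensity read. Antagonist mode, qHTS.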

Androgen receptor (Homo sapiens), sequence (P10275 whole entry, looked up): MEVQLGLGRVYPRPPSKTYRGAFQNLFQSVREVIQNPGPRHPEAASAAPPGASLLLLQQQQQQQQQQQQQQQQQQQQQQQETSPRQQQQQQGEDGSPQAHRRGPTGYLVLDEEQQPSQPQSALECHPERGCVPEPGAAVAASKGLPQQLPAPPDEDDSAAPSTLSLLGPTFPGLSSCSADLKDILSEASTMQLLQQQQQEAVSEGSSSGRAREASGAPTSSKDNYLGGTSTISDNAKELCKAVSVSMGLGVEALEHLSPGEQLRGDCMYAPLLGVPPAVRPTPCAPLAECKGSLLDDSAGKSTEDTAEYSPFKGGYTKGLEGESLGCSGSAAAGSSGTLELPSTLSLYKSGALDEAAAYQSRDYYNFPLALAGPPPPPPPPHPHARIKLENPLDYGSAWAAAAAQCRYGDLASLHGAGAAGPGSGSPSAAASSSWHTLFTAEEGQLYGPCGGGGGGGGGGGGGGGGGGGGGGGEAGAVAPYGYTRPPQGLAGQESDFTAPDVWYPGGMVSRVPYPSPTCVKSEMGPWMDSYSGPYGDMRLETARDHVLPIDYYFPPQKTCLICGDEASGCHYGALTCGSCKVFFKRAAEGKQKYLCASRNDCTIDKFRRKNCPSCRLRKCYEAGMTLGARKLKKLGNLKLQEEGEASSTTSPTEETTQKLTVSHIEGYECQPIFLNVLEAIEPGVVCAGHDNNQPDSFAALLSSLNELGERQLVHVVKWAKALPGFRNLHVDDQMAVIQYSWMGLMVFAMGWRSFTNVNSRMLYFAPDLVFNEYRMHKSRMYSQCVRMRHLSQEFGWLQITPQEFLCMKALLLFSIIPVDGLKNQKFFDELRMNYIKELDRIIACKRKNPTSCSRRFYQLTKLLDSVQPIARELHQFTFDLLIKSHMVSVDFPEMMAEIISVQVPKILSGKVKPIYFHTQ
Glucocorticoid receptor (Homo sapiens), sequence (P04150 whole entry, looked up): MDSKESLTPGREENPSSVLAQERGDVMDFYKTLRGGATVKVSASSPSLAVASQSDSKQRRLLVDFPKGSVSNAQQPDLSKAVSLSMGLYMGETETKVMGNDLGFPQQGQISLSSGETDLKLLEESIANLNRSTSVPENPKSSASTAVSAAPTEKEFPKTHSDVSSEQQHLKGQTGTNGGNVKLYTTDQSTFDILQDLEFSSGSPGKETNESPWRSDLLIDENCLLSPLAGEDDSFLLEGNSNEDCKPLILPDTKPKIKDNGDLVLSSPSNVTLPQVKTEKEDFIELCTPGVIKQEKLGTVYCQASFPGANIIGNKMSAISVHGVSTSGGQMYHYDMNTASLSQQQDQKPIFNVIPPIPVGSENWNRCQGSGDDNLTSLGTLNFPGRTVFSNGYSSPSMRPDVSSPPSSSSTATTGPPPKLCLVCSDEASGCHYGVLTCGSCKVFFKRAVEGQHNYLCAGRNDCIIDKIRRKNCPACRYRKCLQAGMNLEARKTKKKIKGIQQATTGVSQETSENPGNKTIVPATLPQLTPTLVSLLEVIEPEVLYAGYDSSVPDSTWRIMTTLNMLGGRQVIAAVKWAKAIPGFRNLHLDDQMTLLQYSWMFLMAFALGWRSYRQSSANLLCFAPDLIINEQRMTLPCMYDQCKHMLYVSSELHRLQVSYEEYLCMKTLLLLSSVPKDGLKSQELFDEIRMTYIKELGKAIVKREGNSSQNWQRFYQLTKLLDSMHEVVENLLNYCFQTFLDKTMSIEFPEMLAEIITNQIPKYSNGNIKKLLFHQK

Compound | Potency [1] | Potency [2] | Potency [3] | Potency [4] | Potency [5] | outcome [6] | Potency [7] | outcome [8] | Potency [9] | Potency [10] | Potency [11] | Potency [12] | Potency [13] | Potency [14] | Potency [15] | Potency [16] | Potency [17] | Potency [18] | Potency [19]
CC(C)[C@@H]1CC[C@@H](C)C[C@H]1OC(=O)c1ccccc1O | inactive | inactive | inactive | inactive | inactive | inactive | inactive | inactive | inactive | inactive | inactive | inactive | inactive | inactive | inactive | inactive |  |  | 
CC(=O)Nc1ccc(OC(=O)c2ccccc2O)cc1 | inactive | inactive | inactive | inactive | inactive | inactive | inactive | inactive | inactive | inactive |  |  |  | inactive | inactive | inactive | inactive |  | 
O=C(O)c1ccc(NC(=O)[C@H](Cc2ccc(O)cc2)NC(=O)c2ccccc2)cc1 | inactive | inactive | inactive | inactive | inactive | inactive | inactive | inactive | inactive | inactive |  |  | inactive | inactive | inactive | inactive | inactive |  | 
O=C(O)CO.[NH2-].[NH2-].[Pt+2] | inactive | inactive | inactive | inactive | inactive | inactive | inactive | inactive | inactive | inactive | inactive | inactive |  |  | inactive |  |  |  | 
CO[C@H]1C=CO[C@@]2(C)Oc3c(C)c(O)c4c(O)c(c5c(nc6cc(C)ccn65)c4c3C2=O)NC(=O)/C(C)=C\C=C[C@H](C)[C@H](O)[C@@H](C)[C@@H](O)[C@@H](C)[C@H](OC(C)=O)[C@@H]1C | inactive | inactive | inactive | inactive | inactive | inactive | inactive | inactive | inactive | 26.6 µM (active) | 29.8 µM (active) |  |  |  | inactive |  | 23.7 µM (active) |  | 
CSc1nc2cc(Oc3cccc(Cl)c3Cl)c(Cl)cc2[nH]1 | inactive | inactive | inactive | inactive | inactive | inactive | inactive | inactive | 10.7 µM (active) | 18.8 µM (active) | 21.1 µM (active) | inactive |  |  | inactive |  |  |  | 
CC(=O)O[C@H]1C[C@@H]2CC[C@@H]3[C@H](CC[C@@]4(C)[C@H]3C[C@H](N3CC[N+](C)(C)CC3)[C@@H]4OC(C)=O)[C@@]2(C)C[C@@H]1N1CC[N+](C)(C)CC1 | inactive | inactive | inactive | inactive | inactive | inactive | inactive | inactive | inactive | inactive | inactive |  |  |  | inactive |  | inactive |  | 
CCCc1nc(C(C)(C)O)c(C(=O)OCc2oc(=O)oc2C)n1Cc1ccc(-c2ccccc2-c2nn[nH]n2)cc1 | inactive | inactive | inactive | inactive | inactive | inactive | inactive | inactive | inactive | inactive |  | inactive |  |  | inactive |  | inactive |  | 
COC(=O)[C@H]1[C@H]2C[C@@H]3c4[nH]c5ccccc5c4CCN3C[C@H]2C[C@@H](OC(=O)c2cc(OC)c(OC)c(OC)c2)[C@@H]1OC | inactive | inactive | inactive | inactive | inactive | inactive | inactive | inactive | inactive | 1.06 µM (active) and 11.9 µM (active) |  |  |  |  | inactive |  | 1.68 µM (active) and 21.1 µM (active) |  | 
CC(C)(C)C(=O)OCOC(=O)[C@@H]1N2C(=O)[C@@H](N=CN3CCCCCC3)[C@H]2SC1(C)C | inactive | inactive | inactive | inactive | inactive | inactive | inactive | inactive | inactive | inactive | inactive |  |  |  | inactive |  | inactive |  | 
OC[C@H]1OC([S-])[C@H](O)[C@@H](O)[C@@H]1O.[Au+] (stereo partly specified) | inactive | inactive | inactive | inactive | inactive | inactive | inactive | inactive | inactive | 10.6 µM (active) |  | inactive |  |  | inactive |  | inactive |  | 
CC1(C)[C@@H]2CC[C@@]1(C)[C@H](OC(=O)CSC#N)C2 | inactive | inactive | inactive | inactive | inactive | inactive | inactive | inactive | inactive |  | inactive | inactive |  |  | inactive |  | inactive |  | 
CC(C)Cc1ccc([C@@H](C)C(=O)NS(C)(=O)=O)cc1 | inactive | inactive | inactive | inactive | inactive | inactive | inactive | inactive |  |  |  | inactive |  |  | inactive |  |  |  | 
COC(=O)CC[C@H](N)C(=O)O | inactive | inactive | inactive | inactive | inactive |  | inactive | inactive | inactive | inactive | inactive | inactive |  |  | inactive |  | inactive | inactive | inactive
